Test results taken from PMC4336329 (PLoS ONE, 2015).
Among all 310,000 compounds or so, about 14,000 (4.5%) showed an effect of 50% or more. Effects have a minus sign here. The sample holds strong results, similar compounds and a random draw of the others, so the mix is not that of the screen.

biological target: human ether-à-go-go-related gene (hERG) potassium channel (human, UniProt Q12809); assay: primary screen, population patch clamp on CHO cells stably expressing hERG; higher = less effect of the substance
Sequence (Q12809 whole entry, looked up): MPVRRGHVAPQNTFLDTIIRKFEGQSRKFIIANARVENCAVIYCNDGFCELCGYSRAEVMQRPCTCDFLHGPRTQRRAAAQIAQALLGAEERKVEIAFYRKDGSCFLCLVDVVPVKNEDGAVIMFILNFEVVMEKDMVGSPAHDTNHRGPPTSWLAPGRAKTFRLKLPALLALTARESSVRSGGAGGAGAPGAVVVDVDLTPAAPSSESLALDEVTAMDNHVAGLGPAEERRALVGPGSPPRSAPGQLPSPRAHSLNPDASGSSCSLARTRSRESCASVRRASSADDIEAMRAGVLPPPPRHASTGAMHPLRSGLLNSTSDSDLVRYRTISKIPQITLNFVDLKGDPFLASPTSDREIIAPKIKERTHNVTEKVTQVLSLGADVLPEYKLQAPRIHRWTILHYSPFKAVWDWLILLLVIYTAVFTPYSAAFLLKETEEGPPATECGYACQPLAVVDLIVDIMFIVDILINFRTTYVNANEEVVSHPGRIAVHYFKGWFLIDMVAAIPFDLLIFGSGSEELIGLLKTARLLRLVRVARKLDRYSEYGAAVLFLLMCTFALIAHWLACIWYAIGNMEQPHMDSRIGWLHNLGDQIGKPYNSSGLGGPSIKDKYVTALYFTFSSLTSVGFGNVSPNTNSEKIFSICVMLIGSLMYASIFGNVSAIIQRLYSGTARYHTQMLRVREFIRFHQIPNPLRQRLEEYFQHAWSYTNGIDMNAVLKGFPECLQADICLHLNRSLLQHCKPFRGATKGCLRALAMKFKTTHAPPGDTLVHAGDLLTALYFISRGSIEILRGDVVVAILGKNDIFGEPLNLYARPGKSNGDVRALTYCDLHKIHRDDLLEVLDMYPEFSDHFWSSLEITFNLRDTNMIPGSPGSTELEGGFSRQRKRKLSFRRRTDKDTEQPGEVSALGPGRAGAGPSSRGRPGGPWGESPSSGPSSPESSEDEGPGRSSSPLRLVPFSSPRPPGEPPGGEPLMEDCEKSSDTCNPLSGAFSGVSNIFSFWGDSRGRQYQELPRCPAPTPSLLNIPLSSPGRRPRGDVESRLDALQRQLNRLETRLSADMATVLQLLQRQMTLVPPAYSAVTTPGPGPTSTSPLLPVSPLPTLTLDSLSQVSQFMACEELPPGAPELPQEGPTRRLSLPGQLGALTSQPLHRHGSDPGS
Method: Briefly, Chinese hamster ovary (CHO) cells stably expressing the hERG channel were dislodged from tissue culture flasks and dispensed into PPC plates. […] During the recording, background leak currents were estimated by a 100 ms step to -80 mV from an initial holding potential of -70 mV and subtracted from the subsequent current measurement. The campaign was conducted in two phases using slight differences in recording protocol. In the first phase, the initial voltage pulse used a 100 ms step to -30 mV from a holding potential of -70 mV, a 2 s conditioning step to +25 mV, and a 2 s test step to -30 mV. During the second phase of the screen, the potential during the conditioning step was raised to +45 mV. In both phases of the campaign, a secondary voltage pulse was applied using the same parameters as the second phase initial pulse. The initial and secondary pulses were applied in the absence of compound, and upon application of 1 μM and 10 μM test concentrations. […]
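Also: peak tail current of the secondary pulse compared with the same well before compound.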

| Structure (SMILES) | hERG current change (%, negative = inhibition) at 10uM [%] |
| --- | --- |
| O=C(NC1CC1)c1cc(-c2ccccn2)nc2ccccc12 | -29.5 |
| CCc1cc2cccc(C)c2nc1SCC(=O)NNC(=O)c1ccco1 | -0.00372 |
| OCc1ccccc1N=c1ssnc1Cl | 15.9 |
| OC(COc1ccccc1CNCc1cccnc1)CN1CCc2ccccc2C1 (stereo not drawn) | -34.2 |
| CCOc1ccc(C(=O)CCC(=O)N(CC)CC(=O)NCc2ccc(Cl)cc2)cc1 | -70.3 |
| O=C(c1ccc(-n2cccc2)cc1)N1CCN(Cc2ccccc2)CC1 | -81.1 |
| CCOc1cc(CN2CCCC(C(=O)c3cccc(C(F)(F)F)c3)C2)ccc1O (stereo not drawn) | -61.2 |
| CN(C(=O)CSc1nc2ccc(Br)cc2c(=O)n1Cc1ccco1)C1CCS(=O)(=O)C1 (stereo not drawn) | -79.6 |
| O=C(CN1CCCC1)NCC(=O)Nc1ccc(F)cc1 | 8.87 |
| O=c1c2ccccc2nnn1CSc1nnc(-c2cccnc2)n1-c1ccccc1F | 11.5 |
| COc1ccccc1CCC(=O)Nc1ccc(S(=O)(=O)Nc2cc(C)nc(C)n2)cc1 | 12 |
| CCN(CC)CCCN=Cc1c(-c2ccccc2)[nH]n(-c2nc3ccccc3s2)c1=O | -78.2 |
| CCc1noc(C)c1C(=O)N1CCCC(N2CCN(c3ccc(F)cc3)CC2)C1 (stereo not drawn) | -27.2 |
| CCn1cc(CN2CCC(n3nccc3NC(=O)c3ccccc3OC)CC2)cn1 | -71.4 |
| COCCNC(=O)c1cc2sc3ccccc3c2s1 | -8.28 |
| CCc1ccc(NC(=O)C2CCCN2S(=O)(=O)c2ccc3c(c2)C(C)(C)C(=O)N3C)cc1 (stereo not drawn) | -51 |
| CCc1ccc(CN2CCC(n3nccc3NC(=O)c3ccc4c(c3)OCO4)CC2)cc1 | -72 |
| COc1ccc(N)cc1NC(=O)CN1CCCC1 | 19.3 |
| COc1ccc(OC)c(CNC(=O)Cc2c(C(=O)O)[nH]c3ccccc23)c1 | 15.3 |
| N#CC1=C(Nc2ccccc2)SC=C(c2ccc(Cl)c(Cl)c2)N=C1N1CCOCC1 | -50.9 |
| CCCC(=O)N1CCN(C2=NS(=O)(=O)c3ccccc32)CC1 | -3 |

| Structure (SMILES) | hERG current change (%, negative = inhibition) at 10uM [%] |
| --- | --- |
| CCC(=O)Nc1ccc(C(=O)Nc2cccnc2)cc1 | -0.52 |
| CCN(CC)S(=O)(=O)N1CCC(C(=O)NCc2ccc(C)cc2)CC1 | -16.9 |
| O=C(O)C(=O)O.c1ccc(CNc2nc(CN3CCOCC3)nc3scc(-c4ccccc4)c23)cc1 | -20.6 |
| CN(C)CCN(C(=O)c1ccc2ccccc2c1)c1nc2c(F)cc(F)cc2s1.Cl | 3.41 |
| COc1cc(NC(=O)NNC(=O)c2cc3occc3n2C)cc(OC)c1OC | 26.1 |
| Cl.O=C(c1cccc(S(=O)(=O)N2CCCC2)c1)N1CCN(Cc2ccccc2)CC1 | -14.2 |
| Cc1cccc(Cn2c(N3CCN(C)CC3)nc3c2c(=O)n(C)c(=O)n3C)c1 | -49 |
| CCS(=O)(=O)NC(C)C(c1cccs1)N1CCN(c2ccc(OC)cc2)CC1 (stereo not drawn) | -7.31 |
| CCOC(CC(=O)NNC(=O)c1c(-c2ccccc2Cl)noc1C)OCC | 17.7 |
| NC(=O)c1cc2n(n1)C(C(F)(F)F)CC(c1ccco1)N2 (stereo not drawn) | -7.54 |
| c1cncc(C2CCCCN2)c1 (stereo not drawn) | -6.38 |
| O=C(Nc1ccc(S(=O)(=O)N2CCCC2)cc1)c1ccc(Br)o1 | 14.8 |
| CCn1cc(/C=N\NC(=O)Cc2ccc(Cl)cc2)cn1 | -12 |
| COc1ccc2c(c1)O[C@@H](c1cccc(C(F)(F)F)c1)[C@H](OC(=O)NCCc1ccc(OC)c(OC)c1)C2=O | -0.231 |
| O=C1CN(C(=O)C2CC2)c2ccccc2N1 | -15.8 |
| COc1ccc(CCNC(=O)C2CCCCC2C(=O)O)cc1OC (stereo not drawn) | -2.9 |
| NC(N)=NS(=O)(=O)c1ccc(N/C=C/C(=O)c2ccc(Cl)c(Cl)c2)cc1 | 17.3 |
| O=C(CSc1nc2scc(-c3ccccc3)c2c(=O)[nH]1)NCCc1ccccc1 | -1.09 |
| CCOC(=O)CC(N)c1cccc([N+](=O)[O-])c1.Cl (stereo not drawn) | 2.9 |
| CCC(=O)/C=C1\Sc2ccccc2N1CC | -3.72 |
| O=C(Nc1ccccc1)c1cc(-c2ccccc2Cl)no1 | -4.91 |

| Structure (SMILES) | hERG current change (%, negative = inhibition) at 10uM [%] |
| --- | --- |
| Cn1nccc1C(=O)N1CCCC(C(=O)c2ccc(C(F)(F)F)cc2)C1 (stereo not drawn) | 6.14 |
| Cl.O=C(CN1CCCC1)Nc1ccc(OC(F)(F)F)cc1 | -41.1 |
| C#CC1(NC(=O)NC(C)(C)C)CCCCC1 | 15.7 |
| C=CCOc1nc2c(c(=O)n(Cc3ccc(Cl)cc3)c(=O)n2C)n1C | -2.66 |
| CC(=O)N1CCCc2cc(S(=O)(=O)N(CC(C)C)CC(C)C)ccc21 | -50.4 |
| CC(=O)O.Cc1ccc(C2C(C(=O)c3cccs3)=C(O)C(=O)N2c2ccc(S(N)(=O)=O)cc2)cc1 (stereo not drawn) | 16.5 |
| CCOC(=O)CC(=O)CSc1nc2sc(C)cc2c(=O)n1Cc1ccco1 | -51.5 |
| Cc1nc2ncccn2c1-c1csc(NCc2ccco2)n1 | -51.8 |
| COc1ccccc1NC(=S)N(Cc1cccnc1)Cc1ccco1 | -33.6 |
| Cc1ccc(C(=O)NCCNC(=O)c2ccccc2)cc1 | 8.24 |
| Cc1ccc2c(CC(=O)NC3CCS(=O)(=O)C3)coc2c1C (stereo not drawn) | 1.78 |
| COc1ccc2c(c1)C(NS(=O)(=O)OCC(Cl)(Cl)Cl)CCC2 (stereo not drawn) | -0.647 |
| O=C(COc1ccc2oc(-c3ccccc3)cc(=O)c2c1)Nc1ccccc1 | -2.43 |
| CCOc1cc(N2CCOCC2)c(OCC)cc1NC(=O)CN1CCCC1 | 6.63 |
| Cc1nc(N)nc(N/N=C/c2c(F)cccc2Cl)n1 | 3.11 |
| CCCn1c(SCC(=O)Nc2nonc2C)nnc1-c1ccoc1C | -8.43 |
| c1ccc2c(OCCCCN3CCCC3)cccc2c1 | -27.1 |
| Cc1cccn2c(=O)nc(SCC(=O)N3CCCCC3)nc12 | -18.6 |
| Clc1cc(Cl)cc(Nc2ncn[nH]2)c1 | -8.8 |
| COc1ccc(C2=NN(C(=O)CN3CCOCC3)C(c3nc4ccccc4[nH]3)C2)cc1 (stereo not drawn) | -8.74 |
| O=c1[nH]c(CN2CCOCC2)nc2ccccc12 | 0.449 |

| Structure (SMILES) | hERG current change (%, negative = inhibition) at 10uM [%] |
| --- | --- |
| C=CCN1C(=O)/C(=C/c2ccc(Br)s2)C(=O)NC1=S | 6.73 |
| OCC(O)C(O)C(O)C(O)C1NCCS1 (stereo not drawn) | 0.867 |
| O=C(Cn1c(=O)n(Cc2ccco2)c(=O)c2c3c(sc21)CCCC3)Nc1ccccc1 | 18 |
| COC(=O)CC1(CC(=O)OC)C(=O)N(c2ccccc2)C(=O)N(c2ccccc2)C1=O | 11.7 |
| Cc1ccccc1-c1cc(C(=O)NCc2cccs2)nn1CC1CC(c2cccc([N+](=O)[O-])c2)=NO1 (stereo not drawn) | 4.08 |
| CC(C)(C)c1cc(CN2CCN(CCO)CC2)cc(C(C)(C)C)c1O | -19 |
| Cc1c(C(=O)N2CCC(Cc3ccccc3)CC2)sc2ncnc(N3CCC(C)CC3)c12 | 8.19 |
| CC(=O)N1c2ccc(S(=O)(=O)N3CCCC(C(=O)N4CCCCC4)C3)cc2CC1C (stereo not drawn) | 19.2 |
| COc1ccc(-n2ncc3c2CC(C)(C)CC3NC(=O)c2oc(C)cc2C)cc1 (stereo not drawn) | 15.2 |
| COc1cccc(Nc2nnc(Cc3cccnc3)c3ccccc23)c1 | -75.8 |
| Cc1ccn2c(-c3csc(NCc4ccco4)n3)c(C)nc2c1 | -64.9 |
| CCC(C(=O)NC(C)(C)C)N(Cc1ccco1)C(=O)CNS(=O)(=O)c1ccc(OC)cc1 (stereo not drawn) | 7.49 |
| CCC1CCCCN1CC(=O)Nc1cc(C)nn1-c1nc(C)cc(C)n1 (stereo not drawn) | -58.8 |
| CCN1C(=O)CC(N2CCN(c3ccc(OC)cc3)CC2)C1=O (stereo not drawn) | -9.88 |
| O=C(CCCN1C(=O)c2ccccc2C1=O)Nc1ccc(S(=O)(=O)N2CCCCC2)cc1 | -28.8 |
| N/C(=N\OC(=O)CCCOc1ccccc1)c1ccccc1 | 7.28 |
| C=CCn1c(SCC(=O)N(C)C2CCS(=O)(=O)C2)nnc1-c1ccccc1 (stereo not drawn) | 16.8 |
| CCN(CC)c1ccc(S(=O)(=O)N(CC)CC)cc1NC(=O)C1CCCC1 | -13.6 |
